In PubChem BioAssay (Tox21):
Inconclusive results are not listed. Where a call stands in place of a potency, no number is given. Unmarked numbers belong to inactive results. Activity calls are given as the source filed them. Unless noted, calls follow the shape of the dose curve; as a rule, active = well fitted curve in the direction sought with a large enough effect in the repeat runs; inconclusive = weak or mixed curves; inactive = no such curve, though single readings can be large; an effect the other way counts as inactive or inconclusive.

Assays:
[1] = qHTS assay to identify small molecule agonists of the RXR signaling pathway - cell viability counter screen (AID 1159529);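 also: HEK 293T cells carrying an RXR-alpha UAS beta-lactamase reporter; series mostly up to about 77 µM; nearly all actives have a fitted effect of over 50% in size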
Outline: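 Viability read-out for the RXR-alpha agonist qHTS: luminescent CellTiter-Glo signal after 30 min at RT. HEK 293T bla reporter cells, 2% charcoal-stripped FBS, 16 hr compound incubation; tetraoctyl ammonium bromide as cytotoxic control.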

[2] = qHTS assay to identify small molecule antagonists of the retinoid acid receptor (RAR) signaling pathway - cell viability counter screen (AID 1159551); also: nearly all actives have a fitted effect of over 35% in size
Outline: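 ATP-based viability, C3RL4 cells, 6 h at 37 C with 1 uM final retinol co-added after compound; luminescence read 30 min post CellTiter-Glo, RT.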

[3] = qHTS assay to identify small molecule antagonists of the estrogen related receptor (ERR) signaling pathway - cell viability counter screen (AID 1224818);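 also: series mostly up to about 46 µM; viability measured after 17.5 h of compound exposure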
Outline: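 Quantitative high-throughput viability counter screen in ERR cells. Compounds (DMSO) incubated 17.5 h at 37 C; read-out was CellTiter-Fluor fluorescence.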

[4] = qHTS assay to identify small molecule antagonists of the estrogen related receptor (ERR) signaling pathway (AID 1224819;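 also: luminescence from an ERR-driven luciferase reporter measured with One-Glo reagent; series mostly up to about 46 µM; nearly all actives have a fitted effect of over 50% in size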)
Outline: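 ERR reporter cell line (NTP) plated at 2,000 cells/well, settled 6 h at 37C/5% CO2, then exposed to LOPAC compounds for 18 h at 37C. One-Glo luciferase luminescence read after 30 min at room temperature.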

[5] = qHTS assay to identify small molecule agonists of the estrogen related receptor (ERR) signaling pathway (AID 1224820)
Outline: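 Luminescence readout (One-Glo, 30 min RT) from NTP-supplied ERR cell line exposed to compounds for 18 h at 37 C. Cells seeded 2,000 per well and pre-incubated 6 h before pin-tool compound transfer.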

[6] = system: estrogen-related receptor alpha (ERRalpha) with PGC-1alpha coactivator, human; assay: qHTS assay to identify small molecule antagonists of the estrogen related receptor signaling pathway with the pleiotropic PPARgamma coactivator (PGC) (AID 1224821; calls by dose curve;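 also: series mostly up to about 46 µM; lower luminescence signal means antagonism of PGC/ERR signalling; nearly all actives have a fitted effect of over 50% in size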)
Outline: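 PGC/ERR reporter cells; 6 h pre-incubation 37 C/5% CO2; pin-tool compound in DMSO, 18 h 37 C; One-Glo added, 30 min RT; luminescence read. qHTS antagonist mode.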

[7] = qHTS assay to identify small molecule antagonists of the estrogen related receptor signaling pathway with the pleiotropic PPARgamma coactivator (PGC) cell viability counter screen (AID 1224822; also: series mostly up to about 46 µM)
Outline: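 Cytotoxicity in the PGC/ERR cell line is assessed with CellTiter-Fluor, read as fluorescence intensity 30 min after reagent addition, following 17.5 h compound treatment at 37 C.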

[8] = qHTS assay to identify small molecule agonists of the estrogen related receptor signaling pathway with the pleiotropic PPARgamma coactivator (PGC) (AID 1224823)
Outline: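 Luminescence readout (One-Glo, 30 min RT) from PGC/ERR cell line treated 18 h at 37 C with pin-tool-delivered DMSO compound solutions; cells plated 6 h before dosing. Quantitative HTS format.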

[9] = qHTS assay to identify small molecule antagonists of the estrogen related receptor (ERR) signaling pathway from Tox21 library - cell viability counter screen (AID 1224834); also: nearly all actives have a fitted effect of over 30% in size; also: potency is read from the fitted curve at half-maximal effect
Outline: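 Compounds in DMSO were pinned onto ERR cells that had been incubated for 6 h, and the plates were held at 37 C for 17.5 h. CellTiter-Fluor reagent was then added and fluorescence was measured after 30 min.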

[10] = qHTS assay to identify small molecule agonists of the constitutive androstane receptor (CAR) signaling pathway - cell viability counter screen (AID 1224836); also: series mostly up to about 92 µM; nearly all actives have a fitted effect of over 45% in size
Outline: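 Multiplexed viability check: HepG2-CYP2B6-hCAR cells, 15-point compound dosing, 0.75 uM PK11195 final, 23 h at 37 C, CellTiter-Fluor fluorescence.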

[11] = qHTS assay to identify small molecule antagonists of the constitutive androstane receptor (CAR) signaling pathway - cell viability counter screen (AID 1224837); also: series mostly up to about 92 µM; nearly all actives have a fitted effect of over 45% in size
Outline: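 Cells are seeded, rested 4 hr at 37 C/5% CO2, dosed with compound (15-point series) and 50 nM CITCO, incubated a further 23 hr, and then CellTiter-Fluor reagent is added before fluorescence is read. The line is HepG2 with stable hCAR and CYP2B6-2.2kb.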

[12] = qHTS assay to identify small molecule antagonists of the estrogen related receptor signaling pathway with the pleiotropic PPARgamma coactivator (PGC) from Tox21 10K library - cell viability counter screen (AID 1224840; active = well fitted cell-killing curve with a large enough effect in the repeat runs, not every such curve was filed as active; also: nearly all actives have a fitted effect of over 40% in size)
Outline: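 Cell viability is measured by CellTiter-Fluor fluorescence in PGC/ERR cells that receive compounds after a 6-hour attachment period and are then incubated 17.5 hours at 37 C.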

[13] = qHTS assay to identify small molecule antagonists of the estrogen related receptor signaling pathway with the pleiotropic PPARgamma coactivator (PGC) from Tox21 10K library (AID 1224841; call rule not given here; also: actives are mostly falling curves and most rising ones were filed inactive; nearly all actives have a fitted effect of over 50% in size; also: potency is read from the fitted curve at half-maximal effect)
Outline: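 Cells stably carrying the PGC/ERR reporter, seeded at 2,000 per well, received pin-transferred compounds 6 h post-plating. Exposure lasted 18 h at 37 C. Signal: One-Glo luminescence.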

[14] = qHTS assay to identify small molecule agonists of the estrogen related receptor signaling pathway with the pleiotropic PPARgamma coactivator (PGC) from Tox21 10K library (AID 1224842); also: nearly all actives have a fitted effect of over 15% in size; also: potency is read from the fitted curve at half-maximal effect
Outline: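 PGC/ERR reporter cells (NTP line) were seeded 2,000 per well, rested 6 h at 37 C/5% CO2, then pin-dosed with compounds in DMSO for 18 h at 37 C; luciferase read by One-Glo luminescence after 30 min at room temperature.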

[15] = target: Thyrotropin receptor (Homo sapiens) (UniProt P16473); assay: qHTS assay to identify small molecule agonists of the thyroid stimulating hormone receptor (TSHR) signaling pathway (AID 1224843; calls by dose curve; also: nearly all actives have a fitted effect of over 45% in size)
Thyrotropin receptor (Homo sapiens), sequence (P16473 whole entry, looked up): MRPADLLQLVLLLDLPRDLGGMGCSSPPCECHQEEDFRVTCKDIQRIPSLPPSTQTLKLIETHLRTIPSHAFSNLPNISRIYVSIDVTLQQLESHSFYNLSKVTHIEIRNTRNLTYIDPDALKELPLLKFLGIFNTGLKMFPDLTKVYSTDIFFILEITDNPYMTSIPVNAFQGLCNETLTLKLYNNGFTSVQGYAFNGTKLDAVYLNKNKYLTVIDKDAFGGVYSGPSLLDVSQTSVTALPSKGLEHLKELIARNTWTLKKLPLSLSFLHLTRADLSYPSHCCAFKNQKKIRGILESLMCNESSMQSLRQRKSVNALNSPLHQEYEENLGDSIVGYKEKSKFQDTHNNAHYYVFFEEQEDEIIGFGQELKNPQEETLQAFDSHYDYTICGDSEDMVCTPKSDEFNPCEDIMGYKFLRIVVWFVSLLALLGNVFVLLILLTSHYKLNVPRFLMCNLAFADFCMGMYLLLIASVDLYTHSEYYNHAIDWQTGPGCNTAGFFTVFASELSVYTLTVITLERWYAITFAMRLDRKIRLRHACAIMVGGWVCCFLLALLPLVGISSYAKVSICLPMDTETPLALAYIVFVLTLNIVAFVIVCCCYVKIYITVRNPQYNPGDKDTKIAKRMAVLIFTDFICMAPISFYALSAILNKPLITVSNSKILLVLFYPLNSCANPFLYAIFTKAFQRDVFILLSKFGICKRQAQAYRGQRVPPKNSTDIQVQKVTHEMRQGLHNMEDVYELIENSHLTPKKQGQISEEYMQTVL
Outline: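 Using 15 concentrations per compound in triplicate, cAMP production was monitored in TSHR-HEK293 cells after 30 min compound incubation at RT; HTRF reagents followed, with fluorescence intensity recorded after 1 h.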

[16] = qHTS assay to identify small molecule agonists of the retinoic acid receptor (RAR) signaling pathway (AID 1159553)
Outline: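 Quantitative high-throughput format: the Tox21 10K library was tested on C3RL4 RARE-luciferase cells for 6 hr at 37 C and 5% CO2, with luminescence measured after a 30 min room-temperature reagent step.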

[17] = target: Luciferin 4-monooxygenase (Photinus pyralis) (UniProt P08659); assay: qHTS assay to identify small molecule inhibitors of firefly luciferase (AID 1224835); also: series mostly up to about 120 µM; nearly all actives have a fitted effect of over 25% in size
Luciferin 4-monooxygenase (Photinus pyralis), sequence (P08659 whole entry, looked up): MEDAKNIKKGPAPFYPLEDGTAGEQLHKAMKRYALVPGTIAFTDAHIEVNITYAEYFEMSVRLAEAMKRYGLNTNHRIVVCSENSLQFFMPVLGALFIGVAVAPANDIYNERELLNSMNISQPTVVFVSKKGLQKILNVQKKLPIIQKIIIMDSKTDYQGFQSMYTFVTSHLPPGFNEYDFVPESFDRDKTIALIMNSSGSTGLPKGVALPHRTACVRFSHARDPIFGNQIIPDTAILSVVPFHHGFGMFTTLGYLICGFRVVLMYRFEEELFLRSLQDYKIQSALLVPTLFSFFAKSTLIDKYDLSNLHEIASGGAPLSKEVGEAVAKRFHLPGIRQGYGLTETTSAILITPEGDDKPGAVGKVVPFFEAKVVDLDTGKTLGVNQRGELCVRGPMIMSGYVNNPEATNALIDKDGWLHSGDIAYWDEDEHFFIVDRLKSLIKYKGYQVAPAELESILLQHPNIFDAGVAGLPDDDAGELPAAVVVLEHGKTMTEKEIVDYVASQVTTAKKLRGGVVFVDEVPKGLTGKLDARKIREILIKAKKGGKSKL
Outline: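 Quantitative HTS format; KM concentrations of both substrates. Purified P. pyralis FLuc activity quantified from luminescence images.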

[18] = target: Nuclear receptor subfamily 1 group I member 3 (Homo sapiens) (UniProt Q14994); assay: qHTS assay to identify small molecule antagonists of the constitutive androstane receptor (CAR) signaling pathway (AID 1224838);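 also: HepG2 cells stably expressing hCAR with CYP2B6 luciferase reporter stimulated by CITCO; nearly all actives have a fitted effect of over 40% in size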; also: potency is read from the fitted curve at half-maximal effect
Nuclear receptor subfamily 1 group I member 3 (Homo sapiens), sequence (Q14994 whole entry, looked up): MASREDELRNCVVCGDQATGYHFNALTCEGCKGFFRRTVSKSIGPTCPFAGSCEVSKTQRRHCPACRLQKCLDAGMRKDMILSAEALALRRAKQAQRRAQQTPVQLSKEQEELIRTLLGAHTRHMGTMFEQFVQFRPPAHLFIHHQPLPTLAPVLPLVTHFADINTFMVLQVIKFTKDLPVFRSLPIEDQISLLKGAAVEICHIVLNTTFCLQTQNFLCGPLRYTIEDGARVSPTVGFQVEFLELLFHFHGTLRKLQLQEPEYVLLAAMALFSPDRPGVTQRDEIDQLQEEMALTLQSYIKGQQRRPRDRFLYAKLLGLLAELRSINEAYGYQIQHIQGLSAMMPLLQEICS
Outline: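 Luminescence from a CYP2B6-2.2kb promoter reporter in hCAR-expressing HepG2 cells reflects CAR signaling. Cells received compounds at 15 concentrations and 50 nM CITCO (final), then incubated 24 h at 37 C/5% CO2.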

[19] = target: Nuclear receptor subfamily 1 group I member 3 (Homo sapiens) (UniProt Q14994); assay: qHTS assay to identify small molecule agonists of the constitutive androstane receptor (CAR) signaling pathway (AID 1224839);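 also: HepG2 cells stably carrying human CAR and a CYP2B6 luciferase reporter; series mostly up to about 92 µM; nearly all actives have a fitted effect of over 15% in size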
Outline: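 Using human hepatoma HepG2 cells engineered with hCAR and a CYP2B6-2.2kb reporter, 15-concentration compound series were incubated 24 h alongside PK11195 at 0.75 uM final, with luminescence quantified afterwards.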

Structure (SMILES) | Potency [1] | outcome [2] | outcome [3] | outcome [4] | outcome [5] | outcome [6] | outcome [7] | outcome [8] | Potency [9] | outcome [10] | outcome [11] | outcome [12] | Potency [13] | Potency [14] | Potency [15] | Potency [16] | Potency [17] | Potency [18] | Potency [19]
Cc1ccc(C(=O)Nc2ccc(S(=O)(=O)O)c3cc(S(=O)(=O)O)cc(S(=O)(=O)O)c23)cc1NC(=O)c1cccc(NC(=O)Nc2cccc(C(=O)Nc3cc(C(=O)Nc4ccc(S(=O)(=O)O)c5cc(S(=O)(=O)O)cc(S(=O)(=O)O)c45)ccc3C)c2)c1 | inactive | inactive | inactive | inactive | inactive | inactive | inactive | inactive | inactive | inactive | inactive | inactive | inactive | inactive | inactive | – | – | – | –
CCN(Cc1ccccc1)c1ccccc1 | inactive | inactive | – | – | – | – | – | – | 24 µM (active) | – | – | – | 42.7 µM (active) | inactive | inactive | inactive | inactive | – | –
[K+] | inactive | inactive | – | – | – | – | – | – | inactive | inactive | inactive | inactive | – | – | – | – | inactive | inactive | inactive
Nc1ccn([C@@H]2O[C@H](CO)[C@@H](O)C2(F)F)c(=O)n1 | inactive | inactive | – | – | – | – | – | – | inactive | inactive | inactive | inactive | – | – | inactive | inactive | inactive | 0.596 µM (active) | inactive
N[C@@H](CCC(=O)O)C(=O)O | inactive | inactive | inactive | – | – | – | inactive | – | inactive | inactive | inactive | inactive | – | – | – | – | inactive | inactive | inactive
Nc1ccn([C@@H]2O[C@H](CO)[C@@H](O)C2O)c(=O)n1 (stereo not given in full) | inactive | inactive | – | – | – | – | – | – | inactive | inactive | inactive | inactive | inactive | inactive | – | inactive | inactive | – | inactive
Nc1c2c(nc3c1CCC3)CCCC2 | inactive | inactive | – | – | – | – | – | – | inactive | inactive | inactive | inactive | inactive | inactive | – | inactive | inactive | inactive | inactive
CCN1C=CN(C)C1C (stereo not given) | inactive | inactive | – | – | – | – | – | – | inactive | inactive | inactive | inactive | – | inactive | inactive | inactive | inactive | – | –
O=C(c1ccccc1)C1(O)CCCCC1 | inactive | inactive | – | – | – | – | – | – | inactive | inactive | inactive | inactive | – | – | – | – | inactive | inactive | inactive
CCCCS(=O)(=O)N[C@@H](Cc1ccc(OCCCCC2CCNCC2)cc1)C(=O)O | inactive | inactive | – | – | – | – | – | – | inactive | inactive | inactive | inactive | – | – | inactive | inactive | inactive | – | –
O=C(CO)[C@@H](O)[C@H](O)[C@H](O)CO | inactive | inactive | – | – | – | – | – | – | inactive | inactive | inactive | inactive | inactive | 0.0017 µM (active) | – | – | inactive | inactive | inactive
CC(C(=O)O)c1cccc(Oc2ccccc2)c1 (stereo not given) | inactive | inactive | – | – | – | – | – | – | inactive | inactive | inactive | inactive | – | – | – | inactive | inactive | inactive | inactive
CO/N=C(\C(=O)N[C@@H]1C(=O)N2C(C(=O)O)=C(CSc3nc(=O)c(O)nn3C)CS[C@H]12)c1csc(N)n1 | inactive | inactive | – | – | – | – | – | – | inactive | inactive | inactive | inactive | inactive | inactive | inactive | inactive | inactive | inactive | inactive
CC(C)NNC(=O)c1ccncc1 | inactive | inactive | inactive | – | – | – | inactive | – | inactive | inactive | inactive | inactive | – | – | inactive | – | inactive | – | –
FB(F)F | inactive | inactive | – | – | – | – | – | – | inactive | inactive | inactive | inactive | 45.4 µM (active) | inactive | inactive | inactive | inactive | – | –
CC1=NN(c2cccc(S(=O)(=O)O)c2)C(=O)C1 | inactive | inactive | – | – | – | – | – | – | inactive | inactive | inactive | inactive | inactive | inactive | – | – | inactive | inactive | inactive
Clc1cc(Cl)cc(Cl)c1 | inactive | inactive | – | – | – | – | – | – | inactive | inactive | inactive | inactive | inactive | inactive | inactive | – | inactive | inactive | inactive
C=COCC1CCC(COC=C)CC1 (stereo not given) | inactive | inactive | – | – | – | – | – | – | inactive | inactive | inactive | inactive | inactive | inactive | inactive | – | inactive | inactive | inactive
CC/C=C\CCOC(C)OCC (stereo not given) | inactive | inactive | – | – | – | – | – | – | inactive | inactive | inactive | inactive | – | – | inactive | – | inactive | inactive | inactive
CC(=O)C1CCCCC1=O (stereo not given) | inactive | inactive | – | – | – | – | – | – | inactive | inactive | inactive | inactive | – | – | inactive | – | inactive | inactive | inactive
